Records with an inconclusive call do not appear. Calls of active or inactive are those of the source. The call rests on the fitted dose curve; in most records, active means well fitted cell-killing curve with a large enough effect; inconclusive means small, poorly fitted or top-dose-only effect, or effect the other way; inactive means no such curve, though single readings can be large or run the other way.
assay: Quantitative High-Throughput drug screen in 47 multiple myeloma cell lines against the NCATS MIPE library collection: KMS12BM_JCRB cell viability assay (AID 1918971); settings: KMS12BM myeloma viability, CellTiter-Glo ATP, 48 h; series mostly up to 45.8 µM; further: nearly all actives have a fitted effect of over 35% in size
Text: PI: Beverly A. Mock Ph.D.
Laboratory of Cancer Biology and Genetics,
Center for Cancer Research, National Cancer Institute,
National Institute of Health, Bethesda, Maryland
Drug resistance and disease progression are common in multiple myeloma (MM) patients, underscoring the need for new therapeutic combinations. […] We hypothesized that effective combinations would reduce MYC expression and enhance p16 activity. […] These preclinical data identify potentially useful drug combinations for evaluation in drug-resistant MM and reveal potential mechanisms of combined drug sensitivity.
Described herein is the primary MIPE qHTS used to cherrypick compounds. Validated compounds were then further tested for potential synergistic activiy.
[1] Peat TJ, Gaikwad SM, Dubois W, Gyabaah-Kessie N, Zhang S, Gorjifard S, Phyo Z, Andres M, Hughitt VK, Simpson RM, Miller MA, Girvin AT, Taylor A, Williams D, D'Antonio N, Zhang Y, Rajagopalan A, Flietner E, Wilson K, Zhang X, Shinn P, Klumpp-Thomas C, McKnight C, Itkin Z, Chen L, Kazandijian D, Zhang J, Michalowski AM, Simmons JK, Keats J, Thomas CJ, Mock BA. Drug combinations identified by high-throughput screening promote cell cycle transition and upregulate Smad pathways in myeloma. Cancer Lett. 2023 Aug 1;568:216284. doi: 10.1016/j.canlet.2023.216284. Epub 2023 Jun 24. PMID: 37356470; PMCID: PMC10408729.
SEQUENCE No. (e.g., 1, 2, 3, etc.); […] (e.g., Cells, Incubation, Reagent, etc.); VALUE and DESCRIPTION.
1; Cells; 5 uL; white, solid bottom 1536-well Greiner assay plate.
2; Compounds; 23 nL; Kalypsis pin tool (Wako USA) equipped with a 1536-well pin head to transfer to the assay plates.
3; Incubation; 48 hours; 37C incubation.
4; Reagent;5uL; CellTiter Glo (Promega).
5; Detector; 425V; Luminescence; Viewlux PerkinElmer.
NOTES (numbers refer to Sequence numbers above)
1. The cell-based screening methods employed in this study were like those previously published. Briefly, the corresponding myeloma cell lines were screened in 1,536-well plates with 500 cells, 5-uL per well for inhibition of cell viability (assessed by measuring ATP levels with CellTiterGlo).
2. NCATS MIPE 4.0 library of approved and investigational drugs were added using the Kalypsis pin tool. Wells treated with DMSO only for 100% viability and media only wells for 0% viability were used as controls.
3. The assay plates were covered and incubated for 48 hours in a 37C, 5% CO2 incubator with controlled humidity.
4. After 48 hours, CellTilter-GloTM luminescent substrate mix (Promega) reagent was added to the assay plate and plates we incubated for 5 min at room temperature.
5. Signal was measured as median relative luminescence units on a ViewLux (PerkinElmer) multiplate reader.
[1] Heske CM, Davis MI, Baumgart JT, Wilson K, Gormally MV, Chen L, Zhang X, Ceribelli M, Duveau DY, Guha R, Ferrer M, Arnaldez FI, Ji J, Tran HL, Zhang Y, Mendoza A, Helman LJ, Thomas CJ. Matrix Screen Identifies Synergistic Combination of PARP Inhibitors and Nicotinamide Phosphoribosyltransferase (NAMPT) Inhibitors in Ewing Sarcoma. Clin Cancer Res. 2017 Dec 1;23(23):7301-7311. doi: 10.1158/1078-0432.CCR-17-1121. Epub 2017 Sep 12. PMID: 28899971; PMCID: PMC6636827.
Potency means the concentration at half of the fitted maximal effect.

Row | SMILES | Potency
1 | c1ccc(CCCN2CCN(CCOC(c3ccccc3)c3ccccc3)CC2)cc1 | 20.9 µM (active)
2 | COc1ccc(CC2NCCc3cc(OC)c(OC)cc32)cc1OC (stereo not given) | inactive
3 | COc1ccc(C(=O)c2c(C)n(CCN3CCOCC3)c3cc(I)ccc23)cc1 | 23.5 µM (active)
4 | CC=C(C)C(=O)O[C@H]1C(C)=C2[C@@H]3OC(=O)[C@@](C)(O)[C@@]3(O)[C@@H](OC(=O)CCC)C[C@](C)(OC(C)=O)[C@@H]2[C@@H]1OC(=O)CCCCCCC | 0.0418 µM (active)
5 | CC(=Cc1csc(C)n1)[C@@H]1C[C@H]2O[C@]2(C)CCC[C@H](C)[C@@H](O)[C@@H](C)C(=O)C(C)(C)[C@@H](O)CC(=O)O1 | inactive
6 | C=C1C[C@H]2[C@H]3CCC(=O)[C@@]3(C)CC[C@@H]2[C@@]2(C)C=CC(=O)C=C12 | 20.9 µM (active)
7 | COc1cccc2c1[C@]13CCN(CC4CC4)[C@H](C2)[C@]1(OC)CCC(=O)C3 | inactive
8 | O=[N+]([O-])c1ncc[nH]1 | 16.6 µM (active)
9 | CC1=C(O)C(=O)C=C2C1=CC=C1[C@@]2(C)CC[C@@]2(C)[C@@H]3C[C@](C)(C(=O)O)CC[C@]3(C)CC[C@]12C | 0.526 µM (active)
10 | CC(O)=C(C#N)C(=O)Nc1cc(Br)ccc1Br | 20.9 µM (active)
11 | COCC1(CO)C(=O)C2CCN1CC2 (stereo not given) | 7.43 µM (active)
12 | Cc1c(C(=O)c2cccc3ccccc23)c2cccc3c2n1[C@H](CN1CCOCC1)CO3 | 18.7 µM (active)
13 | Cc1c(C(=O)Nc2cccc(C(F)(F)F)c2)cc(-c2ccccc2)n1CCCN1CCOCC1 | 13.2 µM (active)
14 | CC[C@@H]1[C@@H](C)O[C@@](O)([C@@H](C)[C@H](O)[C@H](C)[C@H]2OC(=O)C=CC=C[C@@H](C)[C@@H]([C@@H](C)[C@@H](O)[C@H](C)[C@@]3(O)C[C@H](O[C@H]4C[C@H](O)[C@H](O)[C@H](C)O4)[C@H](CC)[C@@H](C)O3)OC(=O)C=CC=C[C@@H]2C)C[C@H]1O[C@H]1C[C@H](O)[C@H](O)[C@H](C)O1 | 0.935 µM (active)
15 | CCN1CCN(C(=O)Cc2ccc(Nc3ncc(F)c(Nc4ccc(C(=O)Nc5ccccc5Cl)cc4)n3)cc2)CC1 | 7.43 µM (active)
16 | O=C(N[C@H]1CN2CCC1CC2)c1ccc(Cl)cc1 | inactive
17 | CCCN1CCO[C@@H]2c3cc(O)ccc3OC[C@@H]21 | 14.8 µM (active)
18 | CC(=O)O[C@@]12CO[C@H]1C[C@H](O)[C@@]1(C)C(=O)[C@H](O)C3=C(C)[C@@H](O)C[C@@](O)([C@@H](OC(=O)c4ccccc4)[C@@H]21)C3(C)C | 1.48 µM (active)
19 | CC(=Cc1csc(C)n1)[C@@H]1C[C@H]2O[C@@H]2CCC[C@H](C)[C@@H](O)[C@@H](C)C(=O)C(C)(C)[C@@H](O)CC(=O)O1 | inactive
20 | N=c1c2c(-c3ccccc3)c(-c3ccccc3)n(Cc3ccccc3)c2ncn1C1CCC(O)CC1 (stereo not given) | 6.62 µM (active)

Row | SMILES | Potency
21 | O=C(O)CNC(=O)c1c(O)c2ccccc2n(Cc2ccccc2)c1=O | inactive
22 | C#CC1(O)CCC2C3CCC4=CC(=O)CCC4(C)C3CCC21C (stereo not given) | 4.18 µM (active)
23 | CN1[C@H]2CC(O)C[C@H]1[C@H]1O[C@H]12 (stereo not given in full) | 18.7 µM (active)
24 | O=c1[nH]c2ccc(Cl)cc2c(N[C@@H]2CN3CCC2CC3)c1-c1nc2ccccc2[nH]1 | 1.66 µM (active)
25 | COc1cc2cc(c1Cl)N(C)C(=O)C[C@H](OC(=O)C(C)C)[C@]1(C)O[C@H]1[C@H](C)[C@@H]1C[C@@](O)(NC(=O)O1)[C@H](OC)C=CC=C(C)C2 | inactive
26 | CCCCCC[C@H]1C(=O)O[C@H](C)[C@H](NC(=O)c2cccc(NC=O)c2O)C(=O)O[C@@H](C)[C@@H]1OC(=O)CC(C)C | 6.62 µM (active)
27 | Cc1[nH]nc2ccc(-c3cncc(OC[C@@H](N)Cc4c[nH]c5ccccc45)c3)cc12 | 2.64 µM (active)
28 | CCNC(=O)C[C@@H]1N=C(c2ccc(Cl)cc2)c2cc(OC)ccc2-n2c(C)nnc21 | 0.235 µM (active)
29 | COC[C@H]1OC(=O)c2coc3c2[C@@]1(C)C1=C(C3=O)[C@@H]2CC[C@H](O)[C@@]2(C)C[C@@H]1OC(C)=O | 3.32 µM (active)
30 | C[C@@H]1CC[C@@]2(OC1)O[C@H]1C[C@H]3[C@@H]4CC=C5C[C@@H](O[C@@H]6O[C@H](CO)[C@@H](O[C@@H]7O[C@@H](C)[C@H](O)[C@@H](O)[C@@H]7O)[C@H](O)[C@@H]6O[C@@H]6O[C@@H](C)[C@H](O)[C@@H](O)[C@@H]6O)CC[C@]5(C)[C@@H]4CC[C@]3(C)[C@@H]1[C@H]2C | 2.64 µM (active)
31 | CC[C@@]1(O)C(=O)OCc2c1cc1n(c2=O)Cc2cc3ccccc3nc2-1 | 0.166 µM (active)
32 | COc1ccc(N(C(=O)Oc2c(C)cccc2C)c2ccnc(Nc3ccc(N4CCN(C)CC4)cc3)n2)c(OC)c1 | 1.48 µM (active)
33 | C[C@]12COC(=O)C[C@@H]1CC[C@@H]1[C@H]2CC[C@@]2(C)[C@H]1CC[C@]2(C)O | 1.18 µM (active)
34 | C=C[C@@H]1CN2CCC1C[C@H]2[C@H](O)c1ccnc2ccccc12 (stereo not given in full) | 23.5 µM (active)
35 | c1ccc2c(CN3CCNCC3)cccc2c1 | inactive
36 | C[C@@H]1O[C@@H](O[C@@H]2C=C3CC[C@@H]4[C@@H](CC[C@]5(C)[C@H](c6ccc(=O)oc6)CC[C@@]45O)[C@@]3(C)CC2)[C@H](O)[C@H](O)[C@H]1O | 0.0187 µM (active)
37 | O=C(Oc1ccc([N+](=O)[O-])cc1)N1CCC(C(O)(c2ccc3c(c2)OCO3)c2ccc3c(c2)OCO3)CC1 | inactive
38 | O=c1cccc2n1CC1CNC[C@H]2C1 | inactive
39 | COc1ccc2c(c1)CN(C)CC2c1ccc(Cl)c(Cl)c1 (stereo not given) | 20.9 µM (active)
40 | C=C[C@@H]1CN2CCC1C[C@@H]2[C@@H](O)c1ccnc2ccccc12 (stereo not given in full) | 23.5 µM (active)

— PubChem BioAssay (NCATS)
